Assay outcomes from PubChem.
SW480 rereplic – DNA re-replication induction in SW480 cells | SW480 DNA re-replication, Hoechst DNA content imaging, 48 h | Potency, µM (highest dose often 46.1 µM), usual class: activators | 340,000 tested, 1.8% active; note: nearly all actives have a fitted effect of over 55% in size
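Cells (250 per well) received 23 nL compound or DMSO by pin tool and were kept 48 hr at 37 C, 5% CO2. Nuclei were then stained with Hoechst for 40 min and scanned for DNA content.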
Giardia kill – Giardia lamblia killing | Giardia lamblia trophozoite viability | activity change, % at 7.66 µM, hits read low | 340,000 tested, 0.15% active | AID 540267; in the data active = activity change below about -80%; inconclusive = between about -30% and that limit;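 note: parasites exposed to compound for two days anaerobically before the ATP read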
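Trophozoites 100 cells/well + cpd; 48 hrs, 37 deg C, anaerobic. ATPLite 1-Step added, 15-30 min RT, luminescence read (ATP-based viability).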
BCR signal inh – chronic active BCR signaling inhibition. 340,000 tested, 0.05% active. Potency, µM (doses to about 46.1 µM), usual class: inhibitors. ABC-DLBCL IkBa-CBG/CBR reporter, luminescence ratio, 4 h; active = well fitted inhibition curve with a large enough effect in the signal ratio, with a control signal flat, not every such curve was filed as active; inconclusive = small, poorly fitted or top-dose-only effect, or effect the other way, or a change in a side signal; the % refers to the signal ratio
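TMD8 ABC-DLBCL cells carrying doxycycline-inducible green luciferase fused to IkappaBalpha plus unfused red luciferase were exposed to compounds (up to 46 uM) for 4 hrs at 37C. Activity came from the overlap-corrected green/red luminescence ratio.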
VP16 counter – inhibits Gal4-VP16 luciferase reporter, ROR gamma counter-screen; AID 2546; Drosophila S2 Gal4-VP16 UAS-luciferase, luminescence, 20 h; 310,000 tested, 3.5% active; Potency, µM (series often up to 53.6 µM), usual class: inhibitors;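 note: Gal4-VP16 expression switched on by copper sulfate through the metallothionein promoter; nearly all actives have a fitted effect of over 50% in size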
MCF10A rereplic – inducers of DNA re-replication in MCF 10A breast cells. MCF 10A DNA re-replication, Hoechst nuclear intensity, 48 h. Potency, µM (doses to about 46.1 µM), hits mostly activators. 350,000 tested, 2.9% active; note: nearly all actives have a fitted effect of over 50% in size
RORgamma inh – ROR gamma (mouse) transcription inhibition | AID 2551 | 310,000 tested, 5.4% active | Drosophila S2 Gal4-RORgamma UAS-luciferase reporter, 20 h | Potency, µM (series often up to 53.6 µM), most hits filed as inhibitors | P51450; note: nearly all actives have a fitted effect of over 60% in size
Target sequence (P51450 whole entry, looked up, the tested form may be a part): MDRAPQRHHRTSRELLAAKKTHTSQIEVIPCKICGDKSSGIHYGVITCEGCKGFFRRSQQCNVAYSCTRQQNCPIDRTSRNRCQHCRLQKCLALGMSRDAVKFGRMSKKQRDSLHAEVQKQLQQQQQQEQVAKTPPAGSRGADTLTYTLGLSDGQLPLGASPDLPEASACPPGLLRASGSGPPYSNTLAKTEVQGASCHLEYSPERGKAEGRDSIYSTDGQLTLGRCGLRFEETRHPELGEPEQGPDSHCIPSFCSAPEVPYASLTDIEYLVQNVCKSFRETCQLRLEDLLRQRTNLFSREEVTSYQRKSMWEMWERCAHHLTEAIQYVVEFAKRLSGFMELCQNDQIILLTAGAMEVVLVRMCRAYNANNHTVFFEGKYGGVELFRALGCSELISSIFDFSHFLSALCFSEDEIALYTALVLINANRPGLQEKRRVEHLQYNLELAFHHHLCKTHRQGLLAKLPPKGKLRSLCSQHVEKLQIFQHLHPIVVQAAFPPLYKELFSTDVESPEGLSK
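In this cell-based reporter format, copper sulfate (700 uM final) drives Gal4–ROR gamma fusion expression from a metallothionein promoter in Drosophila Schneider cells; compounds preincubated 1 hr, reporter read after 20 hr at ambient temperature.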
Of the large screens only hits and unclear results are named; the others gave an inactive call; ! = a repeat was not active. Hits are enriched below; roughly 8.3% of the tested compounds scored in any of these assays. Unless noted, calls come from the whole dose curve; as a rule, active = well fitted curve in the direction sought with a large enough effect; inconclusive = small, poorly fitted or top-dose-only effect, or another doubt; inactive = no such curve, though single readings can be large; an effect the other way counts as inactive or inconclusive.

CC1=C2C(=O)C3C(CC=C4C[C@@H](O)CC[C@@]43C)[C@@H]2CC[C@]12O[C@@H]1C[C@H](C)CN[C@H]1C2C (stereo not given in full)	none (no result: SW480 rereplic, Giardia kill, BCR signal inh, MCF10A rereplic)
Cc1ccc(N2CCN(C(=O)c3cn(CC4CCCCC4)nn3)C(C)C2)cc1 (stereo not given)	MCF10A rereplic 20.6µM (no result: BCR signal inh, VP16 counter, RORgamma inh)
COc1c(Cl)cc(C(=O)NN)cc1Cl	SW480 rereplic 13µM, BCR signal inh inconclusive, VP16 counter inconclusive, MCF10A rereplic inconclusive, RORgamma inh inconclusive
COc1ccc2c(c1)C(c1ccc(N(CCCl)CCCl)cc1)=NCC2	SW480 rereplic inconclusive, MCF10A rereplic 13µM (no result: BCR signal inh, VP16 counter, RORgamma inh)
CCOC(=O)c1c(-n2c(C)cc(/C=C3/C(=O)NC(=O)N(CC)C3=O)c2C)sc2c1CCCC2	none (no result: BCR signal inh, VP16 counter, RORgamma inh)
CC1OC(OC2CCC3(C)C(CCC4C3CC(O)C3(C)C(C5=CC(=O)OC5)CCC43O)C2)CC(O)C1OC1CC(O)C(OC2CC(O)C(OC3OC(CO)C(O)C(O)C3O)C(C)O2)C(C)O1 (stereo not given)	SW480 rereplic inconclusive (no result: Giardia kill, BCR signal inh)
CC(=O)Nc1ccc(OC(=O)N(C)c2ccc(C)cc2)cc1	none
CCOC(=O)/C(C#N)=C1/SC(C)C(=O)N1c1ccc(Br)cc1 (stereo not given)	MCF10A rereplic inconclusive, RORgamma inh 11.2µM
[O]=[Cr](=[O])([OH])[O][Cr](=[O])(=[O])[OH]	SW480 rereplic inconclusive, MCF10A rereplic 11.9µM! (no result: Giardia kill, BCR signal inh)
Cc1ccc(NC(=O)c2cc(N(C)C)ccc2[P+](=O)O)cc1	SW480 rereplic inconclusive, BCR signal inh inconclusive, VP16 counter inconclusive, MCF10A rereplic 11.6µM
C[C@H]1COC(=O)[C@@H](Cc2ccc(F)cc2)CC/C=C/C[C@@H](CC(=O)N(CCO)Cc2ccccc2)C(=O)N1	none (no result: VP16 counter, RORgamma inh)
O=c1cc(CN2CC=C(c3ccccc3)CC2)c2c(ccc3ccccc32)o1	BCR signal inh inconclusive, MCF10A rereplic inconclusive, RORgamma inh 5.62µM
[O-][Br+2]([O-])O	none (no result: SW480 rereplic, Giardia kill, BCR signal inh, MCF10A rereplic)
O=C1CN=C(c2cccs2)c2c(sc3c2CCCC3)N1	SW480 rereplic 20.6µM, BCR signal inh inconclusive, MCF10A rereplic 13µM
O=C(NC(=S)N1C[C@H]2C[C@H](C1)c1cccc(=O)n1C2)c1ccc(Cl)cc1Cl	SW480 rereplic inconclusive, BCR signal inh inconclusive, RORgamma inh 10µM
c1ccc(CCNCc2ccccc2)cc1	none
COc1cc([C@@H]2c3cc4c(cc3[C@@H](OC)[C@H]3COC(=O)[C@H]23)OCO4)cc(OC)c1O	SW480 rereplic 5.17µM, BCR signal inh inconclusive, MCF10A rereplic inconclusive
O=C(/C=C/c1ccc2c(c1)OCO2)c1c(O)n(CCc2ccccc2)c(=O)[nH]c1=O	SW480 rereplic inconclusive, Giardia kill inconclusive, MCF10A rereplic 11.6µM
CC(C)OC(=O)C(O)(c1ccc(Cl)cc1)c1ccc(Cl)cc1	none (no result: SW480 rereplic, Giardia kill, BCR signal inh, MCF10A rereplic)
CC(=O)OC1C[C@H](O[C@@H]2C(O)C[C@H](O[C@@H]3C(O)C[C@@H](OC4CC[C@]5(C)C(CCC6C5CC(O)[C@@]5(C)C(C7=CC(=O)OC7)CC[C@@]65O)C4)OC3C)OC2C)O[C@H](C)[C@H]1O[C@H]1OC(CO)C(O)C(O)C1O (stereo not given in full)	SW480 rereplic inconclusive, MCF10A rereplic 0.119µM (no result: Giardia kill, BCR signal inh)
O=C(Nc1cccc(OC(=O)N2CCOCC2)c1)N1CCOCC1	none
COc1cc2c(c3oc4cccc(O)c4c(=O)c13)C1C=CO[C@@H]1O2 (stereo not given in full)	VP16 counter 10µM, RORgamma inh 12.6µM (no result: SW480 rereplic, Giardia kill, BCR signal inh, MCF10A rereplic)
Clc1nc(Cl)nc(Nc2ccccc2Cl)n1	none (no result: SW480 rereplic, Giardia kill, BCR signal inh, MCF10A rereplic)
COc1cc(C(=O)N/N=C/c2ccc(OC(=O)N3CCOCC3)cc2)cc(OC)c1OC	SW480 rereplic 20.6µM, BCR signal inh inconclusive, MCF10A rereplic 6.51µM
CC(=O)OC(C)(C)/C=C/C(=O)C(C)(O)C1C(O)CC2(C)C3CC=C4C(CC(O)C(=O)C4(C)C)C3(C)C(=O)CC12C (stereo not given)	SW480 rereplic 0.0116µM, MCF10A rereplic inconclusive (no result: BCR signal inh, VP16 counter, RORgamma inh)
O=C1CN=C(c2ccccc2)c2c(sc3c2CCCC3)N1	BCR signal inh inconclusive, MCF10A rereplic inconclusive
Oc1ccc(Cl)cc1Cl	none (no result: SW480 rereplic, Giardia kill, BCR signal inh, MCF10A rereplic)
CC1CC(=O)O1 (stereo not given)	none (no result: SW480 rereplic, Giardia kill, BCR signal inh, MCF10A rereplic)
O=c1[nH]c(=S)n(Cc2ccc(F)cc2)c(O)c1/C=N/N1CCCCC1	VP16 counter inconclusive, RORgamma inh 11.2µM
CCOC(=O)c1sc(NC(=O)CN2CCN(c3ccc(OC)cc3)CC2)nc1C	BCR signal inh inconclusive
Cc1ccc(/C(N)=N/OC(=O)CCC2CCCCC2)cc1	BCR signal inh inconclusive
NNC(=S)NCCc1ccccc1	BCR signal inh inconclusive, VP16 counter 10µM, RORgamma inh 3.55µM
C(=N\Nc1nncc2ccccc12)/c1ccccn1	SW480 rereplic 2.59µM, BCR signal inh inconclusive, VP16 counter 3.55µM, MCF10A rereplic inconclusive, RORgamma inh 1.41µM
COc1cc(/C=C/C(=O)c2c(O)n(CCc3ccccc3)c(=O)[nH]c2=O)ccc1O	SW480 rereplic inconclusive, BCR signal inh inconclusive, VP16 counter inconclusive, MCF10A rereplic inconclusive
Cc1cccc(N2CCN(C(=O)CCNS(=O)(=O)c3ccc4c(c3)oc(=O)n4C)CC2)c1C	SW480 rereplic inconclusive, MCF10A rereplic inconclusive
CCCOc1ccc(C(=O)NC(=S)N2C[C@H]3C[C@H](C2)c2cccc(=O)n2C3)cc1	BCR signal inh inconclusive, VP16 counter inconclusive, RORgamma inh 8.91µM
O=C1CCCC2C3CC(CN12)C1CCCCN1C3 (stereo not given)	none (no result: SW480 rereplic, Giardia kill, BCR signal inh, MCF10A rereplic)
O=C(Nc1ccccc1C(=O)N/N=C/c1ccco1)c1ccccc1Cl	VP16 counter inconclusive, RORgamma inh 3.55µM
COc1cccc(OC)c1C1=NCC(=O)Nc2c1oc1ccc(Br)cc21	SW480 rereplic 0.651µM, BCR signal inh inconclusive, MCF10A rereplic inconclusive
c1ccc2c(c1)OC[C@@H](C1=NCCN1)O2	RORgamma inh 22.4µM! (no result: SW480 rereplic, Giardia kill, BCR signal inh, MCF10A rereplic)
CCOP(=S)(OCC)Oc1ccc(Cl)cc1Cl	none (no result: SW480 rereplic, Giardia kill, BCR signal inh, MCF10A rereplic)
O=C(N/N=C/c1ccccc1OC(=O)N1CCOCC1)c1cccs1	SW480 rereplic inconclusive, BCR signal inh inconclusive, VP16 counter 12.6µM, RORgamma inh 2.51µM
Cc1ccc(C(=O)Nc2nc3ccccc3n2CCN2CCCC2)cc1	SW480 rereplic inconclusive, BCR signal inh inconclusive, VP16 counter 7.08µM, RORgamma inh 2.51µM
O=C(/C=C/c1ccccc1)c1c(O)n(CCc2ccccc2)c(=O)[nH]c1=O	SW480 rereplic inconclusive, MCF10A rereplic 8.2µM
COc1cc([C@@H]2c3cc4c(cc3[C@H](O)[C@H]3COC(=O)[C@H]23)OCO4)cc(OC)c1OC	SW480 rereplic 0.0231µM, Giardia kill inconclusive, BCR signal inh inconclusive, MCF10A rereplic 0.0211µM
CCOC(=O)c1c(-n2c(C)cc(C=C3C(=O)NC(=S)NC3=O)c2C)sc2c1CCCC2	SW480 rereplic inconclusive, VP16 counter inconclusive, MCF10A rereplic 18.4µM, RORgamma inh 12.6µM
